Records with an inconclusive call do not appear. Active and inactive are the calls of the source. Calls follow the shape of the dose curve; as a rule, active = well fitted curve in the direction sought with a large enough effect; inconclusive = small, poorly fitted or top-dose-only effect, or another doubt; inactive = no such curve, though single readings can be large or run the other way.
Target: Group 10 secretory phospholipase A2 (Mus musculus) (UniProt Q9QXX3)
Assay: Secondary Assay for Inhibitors of Ubiquitin-specific Protease USP2a: PLA2 Counterscreen
Details: purified murine PLA2, NBD C6-HPC fluorescence; series mostly up to 57.5 µM
Text: NIH Molecular Libraries Screening Centers Network [MLSCN] NIH Chemical Genomics Center [NCGC] MLSCN Grant: XO1-MH079852-01 PI Name: Nicholson, Ben. Progenra Inc, Malvern, PA NCGC Assay Overview: Homeostasis of cellular proteins is maintained through a combination of synthesis and degradation. The pathway that accounts for the majority of protein degradation is the ubiquitin-proteasomal pathway. Ubiquitin (Ub) is highly conserved in all cells and the generation of a multi-Ub chain typically targets proteins for degradation by the proteasome. However, ubiquitination is highly reversible and dynamic. Deubiquitination, the reverse process, is catalyzed through the action of enzymes referred to as isopeptidases or deubiquitinating enzymes (DUBs). […]
NCGC Assay Protocol Summary: The assay buffer, prepared fresh at the day of the assay, contains 20mM Tris-HCl pH 8.0, 2mM CaCl2, 2mM beta-mercaptoethanol, 0.1% DMSO. […] Plates were read immediately on an Envision (Perkin Elmer) plate reader using wavelengths of Ex 460nm /Em 535nm. Then, the assay plates were incubated for 2.5 hours and read again on the Envision using the same settings. […] Concentration-response curves were fitted to the normalized data and the concentration-response curves were then classified based on curve quality (r2), response magnitude and degree of measured activity. The time zero reading was used to flag fluorescence artifacts. […]

Chain of Group 10 secretory phospholipase A2 (Mus musculus) (Q9QXX3 whole entry, looked up): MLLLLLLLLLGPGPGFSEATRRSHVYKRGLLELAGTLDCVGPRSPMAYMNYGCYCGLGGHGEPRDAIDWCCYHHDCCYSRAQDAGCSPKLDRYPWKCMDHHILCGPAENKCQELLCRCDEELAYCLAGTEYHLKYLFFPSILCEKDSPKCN

Row | Compound | outcome
1 | CC1=NCCc2c1[nH]c1cc(O)ccc21 | inactive
2 | Cc1ccc2scc(N3CCN(C)CC3)c(=O)c2c1 | inactive

From PubChem BioAssay AID2278 (National Center for Advancing Translational Sciences (NCATS), 2010)
